# Source: PubChem BioAssay (NCATS)
# Results filed as inconclusive are left out. Where a call stands in place of a potency, no number is given. Unmarked numbers belong to inactive results. Active and inactive are the calls of the source. Calls follow the shape of the dose curve; as a rule, active = well fitted curve in the direction sought with a large enough effect; inconclusive = small, poorly fitted or top-dose-only effect, or another doubt; inactive = no such curve, though single readings can be large; an effect the other way counts as inactive or inconclusive.
# Columns and labels:
# [1] = test system: Zika virus NS2B-NS3 protease; test: Primary screen GU AMC qHTS for Zika virus inhibitors (AID 1347154); also: nearly all actives have a fitted effect of over 70% in size
# Method in brief: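 Unlinked Zika NS2B hydrophilic domain–NS3 protease complex at 25 nM in 10 mM Tris-HCl pH 8.0, 0.01% Tween 20, with an AMC peptide substrate. Fluorescence change (340/450 nm) over 15 min at room temperature, normalized to controls, fitted to 4-parameter Hill.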
# [2] = qHTS of pediatric cancer cell lines to identify multiple opportunities for drug repurposing: Confirmatory screen for control Hh wild type fibroblast cells (AID 1347121); also: nearly all actives have a fitted effect of over 70% in size; also: potency is read from the fitted curve at half-maximal effect
# Method in brief: (§1)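 Viability after 48 h compound treatment at 37C, 500-1,000 cells/well, read as ATP luminescence with CellTiter-Glo. Primary screens used 11-point (MIPE, 0.78 nM-46 µM) or 8-point (NPC, 0.59 nM-46 µM) final concentrations; follow-up screens used 11-point dilutions.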
# [3] = qHTS of pediatric cancer cell lines to identify multiple opportunities for drug repurposing: Confirmatory screen for U-2 OS cells (AID 1347122); also: nearly all actives have a fitted effect of over 65% in size; also: potency is read from the fitted curve at half-maximal effect
# Method in brief: as §1
# [4] = qHTS of pediatric cancer cell lines to identify multiple opportunities for drug repurposing: Confirmatory screen for Rh41 cells (AID 1347123);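 also: potency is read from the fitted curve at half-maximal effect; 48 h compound exposure; nearly all actives have a fitted effect of over 60% in size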
# Method in brief: as §1
# [5] = qHTS of pediatric cancer cell lines to identify multiple opportunities for drug repurposing: Confirmatory screen for Rh18 cells (AID 1347125); also: nearly all actives have a fitted effect of over 55% in size; also: potency is read from the fitted curve at half-maximal effect
# Method in brief: as §1
# [6] = qHTS of pediatric cancer cell lines to identify multiple opportunities for drug repurposing: Confirmatory screen for Rh30 cells (AID 1347126); also: nearly all actives have a fitted effect of over 55% in size; also: potency is read from the fitted curve at half-maximal effect
# Method in brief: as §1
# [7] = qHTS of pediatric cancer cell lines to identify multiple opportunities for drug repurposing: Confirmatory screen for Saos-2 cells (AID 1347127); also: nearly all actives have a fitted effect of over 60% in size; also: potency is read from the fitted curve at half-maximal effect
# Method in brief: as §1
# [8] = qHTS of pediatric cancer cell lines to identify multiple opportunities for drug repurposing: Confirmatory screen for OHS-50 cells (AID 1347128);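 also: compound exposure lasted 48 h at 37 degrees C; nearly all actives have a fitted effect of over 55% in size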; also: potency is read from the fitted curve at half-maximal effect
# Method in brief: as §1
# [9] = qHTS of pediatric cancer cell lines to identify multiple opportunities for drug repurposing: Confirmatory screen for SK-N-SH cells (AID 1347129);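 also: cells exposed to compound for 48 h before viability read; nearly all actives have a fitted effect of over 60% in size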; also: potency is read from the fitted curve at half-maximal effect
# Method in brief: as §1
# [10] = qHTS of pediatric cancer cell lines to identify multiple opportunities for drug repurposing: Confirmatory screen for RD cells (AID 1347124);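 also: cells exposed to compound for 48 h before viability readout; nearly all actives have a fitted effect of over 65% in size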
# Method in brief: as §1
# [11] = target: Furin (Homo sapiens) (UniProt P09958); test: Furin counterscreen qHTS for Zika virus inhibitors (AID 1347149);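 also: purified recombinant full-length human furin enzyme at 5 nM; fluorescence gain from furin cutting a BOC-RVRR-AMC peptide substrate over 15 min; top concentration of the series differs between compounds; nearly all actives have a fitted effect of over 70% in size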
# Furin (Homo sapiens), sequence (P09958 whole entry, looked up): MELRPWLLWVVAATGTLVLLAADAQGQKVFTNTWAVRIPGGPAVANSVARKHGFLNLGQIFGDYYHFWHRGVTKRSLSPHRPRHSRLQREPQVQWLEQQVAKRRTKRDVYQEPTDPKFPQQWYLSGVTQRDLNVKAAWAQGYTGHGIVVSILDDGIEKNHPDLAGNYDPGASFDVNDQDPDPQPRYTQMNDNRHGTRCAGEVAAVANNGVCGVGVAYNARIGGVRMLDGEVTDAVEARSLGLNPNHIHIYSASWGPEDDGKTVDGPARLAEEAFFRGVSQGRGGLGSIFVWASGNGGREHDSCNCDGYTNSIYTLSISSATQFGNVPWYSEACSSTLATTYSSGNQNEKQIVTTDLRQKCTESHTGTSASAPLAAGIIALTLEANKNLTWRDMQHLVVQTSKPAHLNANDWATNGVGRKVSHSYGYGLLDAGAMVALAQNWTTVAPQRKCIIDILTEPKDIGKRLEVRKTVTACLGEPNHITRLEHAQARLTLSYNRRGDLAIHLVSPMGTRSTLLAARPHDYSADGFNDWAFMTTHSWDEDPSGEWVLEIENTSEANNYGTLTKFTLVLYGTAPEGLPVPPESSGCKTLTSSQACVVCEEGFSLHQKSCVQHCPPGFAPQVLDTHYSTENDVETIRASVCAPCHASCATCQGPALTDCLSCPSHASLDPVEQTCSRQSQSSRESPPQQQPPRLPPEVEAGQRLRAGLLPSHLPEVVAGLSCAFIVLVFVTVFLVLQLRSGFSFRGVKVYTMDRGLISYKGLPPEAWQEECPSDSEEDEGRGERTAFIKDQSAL
# Method in brief: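 Fluorogenic cleavage of BOC-RVRR-AMC (2 microM final, Km ~15 µM) was monitored (ex 340, em 450 nm) at 37C after 15 min RT preincubation of 5 nM furin with compounds in HEPES pH 7.0 buffer with CaCl2 and Triton X-100. Percent inhibition was fitted to a 4-parameter Hill curve.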
# [12] = test system: Zika virus NS2B-NS3 protease (linked construct); test: Confirmatory screen NINDS AMC qHTS for Zika virus inhibitors (AID 1347152); details: Purified linked NS2B-NS3, AMC substrate fluorescence; also: potency is read from the fitted curve at half-maximal effect; nearly all actives have a fitted effect of over 70% in size
# Method in brief: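 Linked NS2B-NS3 1 nM, Tris pH 8.0/0.01% Tween 20; cpd 15 min RT dark; + Nle-KRR-AMC 10 µM (Km 18.3 µM); read 0 and 15 min, 340/450 nm; %inh vs controls, 4-param Hill.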
# [13] = test system: Zika virus NS2B-NS3 protease (unlinked complex); test: Confirmatory screen GU AMC qHTS for Zika virus inhibitors (AID 1347153); details: Recombinant NS2B-NS3 protease, AMC substrate fluorescence
# Method in brief: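 Noncovalent NS2B hydrophilic domain/NS3 protease complex (25 nM) in 10 mM Tris-HCl pH 8.0, 0.01% Tween 20 was preincubated 15 min at room temperature with compounds. Then 10 µM AMC substrate (Km 18.3 µM) was added; fluorescence was read over 15 min and fitted to a 4-parameter Hill equation.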
# [14] = ZIKV-mCherry secondary qHTS for Zika virus inhibitors (AID 1347158); also: top concentration of the series differs between compounds
# Method in brief: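 Vero cells, 5,000/well, plated overnight at 37 °C, then compound added and infected with recombinant ZIKV-mCherry at MOI 1 for 48-72 h. PFA-fixed, Hoechst nuclear stain, high-content imaging; cells with mCherry intensity above 450 RFU scored infected, reported as percent infection.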
# [15] = Confirmatory screen NINDS Rhodamine qHTS for Zika virus inhibitors (AID 1347161); also: potency is read from the fitted curve at half-maximal effect; nearly all actives have a fitted effect of over 60% in size
# Method in brief: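 Single-chain NS2B-NS3 protease, 25 nM, pH 8.0; compounds preincubated 15 min. Activity: Rhodamine110 release from 1.5 microM substrate over 15 min, room temperature, data fitted to 4-parameter Hill.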
structure (smiles),measurement,setting,value
CCN(CC)CCOC(=O)C(Cc1cccc2ccccc12)CC1CCCO1 (stereo not drawn),Potency,[1],inactive
CCCCCCCCCCC[C@@H](C[C@@H]1OC(=O)[C@H]1CCCCCC)OC(=O)[C@H](CC(C)C)NC=O,Potency,[2],inactive
same,Potency,[3],inactive
same,Potency,[4],4.65 µM (active)
same,Potency,[5],inactive
same,Potency,[6],inactive
same,Potency,[7],inactive
same,Potency,[8],inactive
same,Potency,[9],inactive
O=C(Nc1cccc(C2=NCCN2)c1)Nc1cccc(C2=NCCN2)c1,Potency,[1],inactive
CCCCCCCCCCCCOCCOCCOCCOCCOCCOCCOCCOCCOCCO,Potency,[3],14.7 µM (active)
same,Potency,[10],inactive
same,Potency,[5],inactive
same,Potency,[6],inactive
same,Potency,[7],inactive
same,Potency,[8],inactive
same,Potency,[9],inactive
same,Potency,[1],inactive
Nc1nc(Cl)nc2c1ncn2[C@@H]1O[C@H](CO)[C@@H](O)[C@@H]1F,Potency,[2],inactive
same,Potency,[3],inactive
same,Potency,[10],inactive
same,Potency,[6],5.22 µM (active)
same,Potency,[7],0.465 µM (active)
same,Potency,[1],inactive
CC1(COc2ccc(CC3SC(=O)NC3=O)cc2)CCCCC1 (stereo not drawn),Potency,[11],inactive
same,Potency,[12],19.2 µM (active)
same,Potency,[13],21.5 µM (active)
same,"activity change, negative = inhibition",[1],6.2% [at 6.83 µM]
same,outcome,[14],inactive
same,Potency,[15],3.11 µM (active)
CCN1/C(=C/C=C/c2sc3ccccc3[n+]2CC)Sc2ccccc21,Potency,[2],0.465 µM (active)
same,Potency,[3],0.811 µM (active)
same,Potency,[4],0.512 µM (active)
same,Potency,[5],5.22 µM (active)
same,Potency,[6],inactive
same,Potency,[7],4.14 µM (active)
same,Potency,[8],5.85 µM (active)
same,Potency,[9],2.29 µM (active)
COc1ccc(C(=O)c2ccccc2O)c(O)c1,Potency,[1],inactive
CN(C)C(=O)Nc1ccc(Cl)c(Cl)c1,Potency,[10],inactive
same,Potency,[9],inactive
same,Potency,[1],inactive
C=C[C@H]1CN2CC[C@H]1C[C@@H]2[C@@H](O)c1ccnc2ccc(OC)cc12,Potency,[1],inactive
